The supplement of paper PMC6555819

How the values were obtained:
Assay in all cases: PBM binding z-score (relative to random genomic background probes); higher = stronger binding; sequences stand for … in GC…GCGATTGACAGCGTAGAATGAAGG
[1] = test system: FXR:RXRa (NR concentration 270 nM, RXRa partner concentration 90 nM)
How it was run: (§1)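 Antibodies against each partner of ligand-free nuclear receptor dimers (one per run) detected binding on custom Agilent 4×180K protein-binding microarrays after 1 h incubation. The double-stranded probes had 34-nt variable regions carrying direct-repeat seeds, single-nucleotide variants, half-site ablations and random human genomic background sequences. Binding z-scores, from regression-normalized fluorescence, use the random background probes as reference.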

[2] = test system: LXRa:RXRa (NR concentration 270 nM, RXRa partner concentration 90 nM)
How it was run: as §1

[3] = test system: LXRa homodimer (NR concentration 270 nM)
How it was run: as §1

[4] = test system: LXRb:RXRa (NR concentration 270 nM, RXRa partner concentration 90 nM)
How it was run: as §1

[5] = test system: LXRb homodimer (NR concentration 270 nM)
How it was run: as §1

[6] = test system: PPARa:RXRa (NR concentration 270 nM, RXRa partner concentration 90 nM)
How it was run: as §1

[7] = test system: PPARg:RXRa (NR concentration 180 nM, RXRa partner concentration 90 nM)
How it was run: as §1

[8] = test system: PPARg:RXRa 270nM:90nM, anti-RXR (NR concentration 270 nM, RXRa partner concentration 90 nM)
How it was run: as §1

[9] = test system: PPARg:RXRa 30nM:10nM, anti-RXR (NR concentration 30 nM, RXRa partner concentration 10 nM)
How it was run: as §1

[10] = test system: PPARg:RXRa 90nM:30nM, anti-RXR (NR concentration 90 nM, RXRa partner concentration 30 nM)
How it was run: as §1

With GCAGACAGGTGAACCGCAGGTAACTCAGGGTGGC the PBM binding z-score [1] was 0.339, the PBM binding z-score [2] was 0.437 and the PBM binding z-score [3] was -0.44. It also gave a PBM binding z-score [4] of 0.125, a PBM binding z-score [5] of -1.15 and a PBM binding z-score [6] of 1.77. For the same sequence, the PBM binding z-score [7] was 0.554, the PBM binding z-score [8] was 0.309 and the PBM binding z-score [9] was -0.52. It also gave a PBM binding z-score [10] of 0.0575.
With ATCGAAAGGTCGAGGTAAGTATAGAGAAAGGGAA the PBM binding z-score [1] was 3.98, the PBM binding z-score [2] was 3.46 and the PBM binding z-score [3] was 0.361. The PBM binding z-score [4] was 2.66, the PBM binding z-score [5] was 0.336 and the PBM binding z-score [6] was 4.29. For the same sequence, the PBM binding z-score [7] was 2.72, the PBM binding z-score [8] was 3.32 and the PBM binding z-score [9] was 1.2. The PBM binding z-score [10] was 2.24.
With CGCCCAAGGTCAAAGGTCAGTGAAGAGATGACGG the PBM binding z-score [1] was 8.13, the PBM binding z-score [2] was 6.57 and the PBM binding z-score [3] was 3.09. For the same sequence, the PBM binding z-score [4] was 6.44, the PBM binding z-score [5] was 1.72 and the PBM binding z-score [6] was 7.07. It also gave a PBM binding z-score [7] of 10.1, a PBM binding z-score [8] of 8.16 and a PBM binding z-score [9] of 7.42. It also gave a PBM binding z-score [10] of 8.6.
TATAGAGGGTCAAAGGCCAGAGTACGAATGTCGA showed a PBM binding z-score [1] of 6.65, a PBM binding z-score [2] of 4.84 and a PBM binding z-score [3] of 0.902. It also gave a PBM binding z-score [4] of 3.76, a PBM binding z-score [5] of 1.49 and a PBM binding z-score [6] of 5.82. For the same sequence, the PBM binding z-score [7] was 8.05, the PBM binding z-score [8] was 6.87 and the PBM binding z-score [9] was 5.22. For the same sequence, the PBM binding z-score [10] was 7.09.
TGGAGTAGGTTAGTCGGGGCATTCAGCCAACATA was tested, and the PBM binding z-score [1] was 0.43, the PBM binding z-score [2] was 0.268 and the PBM binding z-score [3] was 0.358. For the same sequence, the PBM binding z-score [4] was 1.05, the PBM binding z-score [5] was 1.05 and the PBM binding z-score [6] was 1.31. The PBM binding z-score [7] was 0.778, the PBM binding z-score [8] was 1.32 and the PBM binding z-score [9] was 0.564. For the same sequence, the PBM binding z-score [10] was 1.22.
For CCTGCTAGGTCATGGTCATCTAATCTACAGTATG, the PBM binding z-score [1] was 3.56, the PBM binding z-score [2] was 2.73 and the PBM binding z-score [3] was 0.055. It also gave a PBM binding z-score [4] of 1.89, a PBM binding z-score [5] of -0.408 and a PBM binding z-score [6] of 3.6. The PBM binding z-score [7] was 2.73, the PBM binding z-score [8] was 3.03 and the PBM binding z-score [9] was 0.662. It also gave a PBM binding z-score [10] of 1.85.
CAAATTAGGTCACCGGAAGGTCAAAGTCCGCATG showed a PBM binding z-score [1] of 6.61, a PBM binding z-score [2] of 6.31 and a PBM binding z-score [3] of 5.39. It also gave a PBM binding z-score [4] of 5.47, a PBM binding z-score [5] of 1.82 and a PBM binding z-score [6] of 6.44. For the same sequence, the PBM binding z-score [7] was 9.14, the PBM binding z-score [8] was 7.56 and the PBM binding z-score [9] was 5.87. It also gave a PBM binding z-score [10] of 7.39.
In the case of ACTATTAGTTGACTTAGGGCAACCGATACGACGC, the PBM binding z-score [1] is reported as 0.119, the PBM binding z-score [2] is reported as 0.0991 and the PBM binding z-score [3] is reported as -0.0501. It also gave a PBM binding z-score [4] of 0.277, a PBM binding z-score [5] of 0.41 and a PBM binding z-score [6] of 0.0707. For the same sequence, the PBM binding z-score [7] was 0.995, the PBM binding z-score [8] was 0.159 and the PBM binding z-score [9] was 0.448. The PBM binding z-score [10] was 0.379.
Work on ACTAGCAGTCCAAGTTTGGGTCACTCAAACAAAG yielded a PBM binding z-score [1] of 0.21, a PBM binding z-score [2] of 0.226 and a PBM binding z-score [3] of -0.0309. For the same sequence, the PBM binding z-score [4] was 0.795, the PBM binding z-score [5] was -0.524 and the PBM binding z-score [6] was 1.13. For the same sequence, the PBM binding z-score [7] was -0.105, the PBM binding z-score [8] was 0.22 and the PBM binding z-score [9] was -0.155. For the same sequence, the PBM binding z-score [10] was -0.0965.
ACTATTAGTTTAGACGAGGGCAACCGATAGGTTG gave a PBM binding z-score [1] of 0.453, a PBM binding z-score [2] of 0.483 and a PBM binding z-score [3] of 0.356. For the same sequence, the PBM binding z-score [4] was 0.275, the PBM binding z-score [5] was 0.368 and the PBM binding z-score [6] was 0.386. The PBM binding z-score [7] was 0.651, the PBM binding z-score [8] was 0.246 and the PBM binding z-score [9] was -0.0368. For the same sequence, the PBM binding z-score [10] was -0.045.
ACAATTAGTTGAGACGAGGGCAACCGATAGGTTG showed a PBM binding z-score [1] of 0.779, a PBM binding z-score [2] of 0.374 and a PBM binding z-score [3] of 0.178. For the same sequence, the PBM binding z-score [4] was 0.228, the PBM binding z-score [5] was -0.183 and the PBM binding z-score [6] was 0.503. For the same sequence, the PBM binding z-score [7] was 0.794, the PBM binding z-score [8] was 0.375 and the PBM binding z-score [9] was 0.274. For the same sequence, the PBM binding z-score [10] was 0.45.
CTCGAAAGGTTGTGCTCAGGTGAGTATACCAAAC gave a PBM binding z-score [1] of 0.895, a PBM binding z-score [2] of 0.617 and a PBM binding z-score [3] of -0.192. It also gave a PBM binding z-score [4] of 0.714, a PBM binding z-score [5] of -0.313 and a PBM binding z-score [6] of 1.04. The PBM binding z-score [7] was -0.0653, the PBM binding z-score [8] was 0.312 and the PBM binding z-score [9] was -0.567. For the same sequence, the PBM binding z-score [10] was 0.171.
